According to the supplement of paper PMC11732987, “Enantioselective OTUD7B fragment discovery through chemoproteomics screening and high-throughput optimisation” (Communications Chemistry, 2025):

Key:
Assay in all cases: log2 ratio of Biotin-Ahx-Ub-VS probe labelling (fragment/DMSO); higher = less target engagement (more negative = stronger competition), active = hit call of the paper (q ≤ 0.05, log2 ratio ≤ -1)
Conditions in all cases: compound concentration: 200 uM; treatment time: 3 h
[1] = biological target: T1, ALG13 (UniProt Q9NP73)
T1 sequence (whole entry): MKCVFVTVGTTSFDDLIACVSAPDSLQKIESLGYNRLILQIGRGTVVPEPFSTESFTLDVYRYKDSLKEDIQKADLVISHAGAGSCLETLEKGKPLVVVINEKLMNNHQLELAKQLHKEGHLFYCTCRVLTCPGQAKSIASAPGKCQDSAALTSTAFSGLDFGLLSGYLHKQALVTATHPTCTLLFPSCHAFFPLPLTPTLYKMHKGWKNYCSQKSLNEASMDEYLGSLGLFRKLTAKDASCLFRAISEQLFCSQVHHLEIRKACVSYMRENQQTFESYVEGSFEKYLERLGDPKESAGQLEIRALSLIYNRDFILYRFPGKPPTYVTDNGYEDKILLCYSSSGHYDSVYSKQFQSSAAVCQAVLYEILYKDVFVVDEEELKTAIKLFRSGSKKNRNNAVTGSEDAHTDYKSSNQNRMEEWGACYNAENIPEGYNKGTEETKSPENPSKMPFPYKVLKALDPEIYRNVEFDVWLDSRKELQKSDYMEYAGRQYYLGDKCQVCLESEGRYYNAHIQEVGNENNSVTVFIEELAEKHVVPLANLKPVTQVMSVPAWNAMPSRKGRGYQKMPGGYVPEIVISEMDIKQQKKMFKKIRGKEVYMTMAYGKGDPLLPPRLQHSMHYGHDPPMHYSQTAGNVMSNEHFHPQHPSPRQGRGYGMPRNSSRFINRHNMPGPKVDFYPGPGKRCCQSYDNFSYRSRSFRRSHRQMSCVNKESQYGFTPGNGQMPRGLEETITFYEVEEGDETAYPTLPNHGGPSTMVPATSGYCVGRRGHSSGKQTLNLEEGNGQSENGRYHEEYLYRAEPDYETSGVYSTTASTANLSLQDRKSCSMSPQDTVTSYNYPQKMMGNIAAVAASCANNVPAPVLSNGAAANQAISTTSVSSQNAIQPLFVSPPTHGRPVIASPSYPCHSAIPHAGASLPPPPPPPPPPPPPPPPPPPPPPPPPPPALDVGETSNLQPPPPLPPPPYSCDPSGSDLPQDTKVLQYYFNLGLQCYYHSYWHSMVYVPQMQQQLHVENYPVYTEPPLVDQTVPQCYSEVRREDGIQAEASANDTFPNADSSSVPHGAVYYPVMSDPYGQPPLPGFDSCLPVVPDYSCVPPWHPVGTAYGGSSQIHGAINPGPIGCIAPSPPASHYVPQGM
Summary of the method: (§1)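 Triplicate samples of HEK293T lysate, 495 µg each, received fragment at 200 µM or vehicle for 3 h, followed by Biotin-Ahx-Ub-VS (0.5 µM final) for 1 h. After NeutrAvidin enrichment of labelled DUBs and LysC/trypsin digestion, peptides were run by diaPASEF LC-MS/MS. The values are average log2 fragment/vehicle ratios from global-median-normalised Spectronaut label-free quantities, tested by unpaired t-test on proteins having ≥2 unique peptides.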

[2] = biological target: ATXN3 (UniProt P54252)
ATXN3, sequence (P54252 whole entry): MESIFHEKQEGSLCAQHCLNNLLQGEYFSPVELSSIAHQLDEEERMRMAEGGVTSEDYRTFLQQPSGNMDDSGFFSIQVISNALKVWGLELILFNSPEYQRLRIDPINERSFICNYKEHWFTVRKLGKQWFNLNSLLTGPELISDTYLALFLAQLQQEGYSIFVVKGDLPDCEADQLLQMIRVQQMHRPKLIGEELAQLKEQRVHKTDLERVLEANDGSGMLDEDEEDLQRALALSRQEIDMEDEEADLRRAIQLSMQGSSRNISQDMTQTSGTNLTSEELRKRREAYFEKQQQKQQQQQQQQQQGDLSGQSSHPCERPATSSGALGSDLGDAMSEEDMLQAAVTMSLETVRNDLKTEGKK
Summary of the method: as §1

[3] = biological target: T2, BAP1 (UniProt Q92560)
T2 sequence (whole entry): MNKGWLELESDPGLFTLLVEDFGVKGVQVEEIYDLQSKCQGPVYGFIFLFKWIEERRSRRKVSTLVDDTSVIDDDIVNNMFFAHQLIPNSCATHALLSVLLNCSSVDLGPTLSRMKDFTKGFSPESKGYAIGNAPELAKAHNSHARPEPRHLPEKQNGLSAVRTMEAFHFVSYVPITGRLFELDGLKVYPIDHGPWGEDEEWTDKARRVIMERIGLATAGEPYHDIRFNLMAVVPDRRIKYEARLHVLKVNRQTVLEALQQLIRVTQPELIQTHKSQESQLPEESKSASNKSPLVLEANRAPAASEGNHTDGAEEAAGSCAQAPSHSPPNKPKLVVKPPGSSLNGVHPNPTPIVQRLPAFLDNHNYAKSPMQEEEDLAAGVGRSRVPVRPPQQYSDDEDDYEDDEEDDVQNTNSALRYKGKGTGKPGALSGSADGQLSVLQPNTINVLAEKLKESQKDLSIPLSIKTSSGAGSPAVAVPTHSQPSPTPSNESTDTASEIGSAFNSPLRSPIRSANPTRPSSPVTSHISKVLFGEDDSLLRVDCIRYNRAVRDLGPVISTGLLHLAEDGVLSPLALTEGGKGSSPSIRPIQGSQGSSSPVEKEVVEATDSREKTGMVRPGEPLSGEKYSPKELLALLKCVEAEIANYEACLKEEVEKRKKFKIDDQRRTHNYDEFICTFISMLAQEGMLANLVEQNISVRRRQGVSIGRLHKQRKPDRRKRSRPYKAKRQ
Summary of the method: as §1

[4] = biological target: EIF3F (UniProt O00303)
EIF3F, sequence (O00303 whole entry): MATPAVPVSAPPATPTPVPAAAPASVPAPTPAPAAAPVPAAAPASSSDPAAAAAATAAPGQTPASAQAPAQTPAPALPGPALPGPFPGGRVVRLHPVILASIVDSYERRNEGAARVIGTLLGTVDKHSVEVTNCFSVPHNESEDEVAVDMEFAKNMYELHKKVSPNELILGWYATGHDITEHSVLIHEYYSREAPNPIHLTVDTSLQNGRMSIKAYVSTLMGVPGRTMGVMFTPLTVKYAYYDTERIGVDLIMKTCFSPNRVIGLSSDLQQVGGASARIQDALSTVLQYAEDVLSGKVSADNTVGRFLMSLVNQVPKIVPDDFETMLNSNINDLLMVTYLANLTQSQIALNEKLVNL
Summary of the method: as §1

[5] = biological target: EIF3H (UniProt O15372)
EIF3H, sequence (O15372 whole entry): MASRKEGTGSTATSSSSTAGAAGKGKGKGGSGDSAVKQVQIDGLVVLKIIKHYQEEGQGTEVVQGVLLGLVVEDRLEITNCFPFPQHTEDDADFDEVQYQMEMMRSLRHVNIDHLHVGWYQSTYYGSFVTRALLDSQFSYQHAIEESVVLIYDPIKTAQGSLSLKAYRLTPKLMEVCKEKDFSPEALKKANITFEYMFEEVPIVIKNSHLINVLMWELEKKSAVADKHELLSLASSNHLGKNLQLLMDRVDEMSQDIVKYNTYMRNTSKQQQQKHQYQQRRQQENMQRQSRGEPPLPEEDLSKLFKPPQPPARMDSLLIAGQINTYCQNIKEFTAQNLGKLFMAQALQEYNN
Summary of the method: as §1

[6] = biological target: T3, FAM105A (UniProt Q9NUU6)
T3 sequence (whole entry): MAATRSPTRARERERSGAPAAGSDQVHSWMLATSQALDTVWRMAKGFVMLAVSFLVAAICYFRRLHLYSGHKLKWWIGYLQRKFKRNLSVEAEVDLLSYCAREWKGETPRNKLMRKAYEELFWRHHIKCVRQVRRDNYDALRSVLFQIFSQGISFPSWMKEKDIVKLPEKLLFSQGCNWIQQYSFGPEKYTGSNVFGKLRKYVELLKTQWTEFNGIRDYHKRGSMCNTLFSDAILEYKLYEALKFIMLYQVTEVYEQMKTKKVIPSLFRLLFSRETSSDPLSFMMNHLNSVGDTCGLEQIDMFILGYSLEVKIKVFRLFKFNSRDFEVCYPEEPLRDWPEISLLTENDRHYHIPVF
Summary of the method: as §1

[7] = biological target: OTUB1 (UniProt Q96FW1)
OTUB1, sequence (Q96FW1 whole entry): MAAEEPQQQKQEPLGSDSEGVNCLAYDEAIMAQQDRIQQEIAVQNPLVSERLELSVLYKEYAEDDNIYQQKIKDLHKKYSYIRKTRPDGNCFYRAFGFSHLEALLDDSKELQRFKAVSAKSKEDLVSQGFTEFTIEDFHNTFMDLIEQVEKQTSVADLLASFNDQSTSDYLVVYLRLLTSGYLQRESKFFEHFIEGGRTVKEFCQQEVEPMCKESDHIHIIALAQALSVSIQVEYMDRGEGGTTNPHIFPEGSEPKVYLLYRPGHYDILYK
Summary of the method: as §1

[8] = biological target: T4, OTUD4 (UniProt Q01804)
T4 sequence (whole entry): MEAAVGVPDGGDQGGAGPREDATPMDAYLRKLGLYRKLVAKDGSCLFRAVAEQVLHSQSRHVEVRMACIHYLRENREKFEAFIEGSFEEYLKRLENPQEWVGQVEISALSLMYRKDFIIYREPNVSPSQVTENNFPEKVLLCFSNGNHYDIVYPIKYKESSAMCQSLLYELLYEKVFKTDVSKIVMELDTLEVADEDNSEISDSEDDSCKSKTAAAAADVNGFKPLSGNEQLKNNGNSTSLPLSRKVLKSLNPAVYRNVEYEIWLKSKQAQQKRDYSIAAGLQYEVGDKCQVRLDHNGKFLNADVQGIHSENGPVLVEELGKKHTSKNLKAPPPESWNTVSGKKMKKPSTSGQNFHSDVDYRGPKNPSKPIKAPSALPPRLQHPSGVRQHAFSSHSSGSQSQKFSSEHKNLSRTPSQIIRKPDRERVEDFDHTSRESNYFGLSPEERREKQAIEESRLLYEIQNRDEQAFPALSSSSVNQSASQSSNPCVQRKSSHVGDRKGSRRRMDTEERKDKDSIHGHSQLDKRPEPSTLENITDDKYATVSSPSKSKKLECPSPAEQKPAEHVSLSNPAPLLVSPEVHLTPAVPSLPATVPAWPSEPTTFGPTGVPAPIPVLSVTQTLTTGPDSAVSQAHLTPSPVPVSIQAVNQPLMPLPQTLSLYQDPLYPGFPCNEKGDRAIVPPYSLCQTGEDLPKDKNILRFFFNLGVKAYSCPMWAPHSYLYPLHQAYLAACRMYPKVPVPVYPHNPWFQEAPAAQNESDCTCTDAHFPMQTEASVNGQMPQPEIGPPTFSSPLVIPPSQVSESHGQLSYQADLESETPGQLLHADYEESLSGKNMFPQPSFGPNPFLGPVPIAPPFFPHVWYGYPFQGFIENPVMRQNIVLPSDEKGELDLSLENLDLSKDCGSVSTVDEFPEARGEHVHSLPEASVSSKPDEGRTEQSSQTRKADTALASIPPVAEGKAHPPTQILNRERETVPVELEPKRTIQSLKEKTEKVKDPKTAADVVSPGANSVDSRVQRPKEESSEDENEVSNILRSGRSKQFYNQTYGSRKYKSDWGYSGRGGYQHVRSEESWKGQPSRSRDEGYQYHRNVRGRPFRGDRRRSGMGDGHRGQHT
Summary of the method: as §1

[9] = biological target: T5, OTUD5 (UniProt Q96G74)
T5 sequence (whole entry): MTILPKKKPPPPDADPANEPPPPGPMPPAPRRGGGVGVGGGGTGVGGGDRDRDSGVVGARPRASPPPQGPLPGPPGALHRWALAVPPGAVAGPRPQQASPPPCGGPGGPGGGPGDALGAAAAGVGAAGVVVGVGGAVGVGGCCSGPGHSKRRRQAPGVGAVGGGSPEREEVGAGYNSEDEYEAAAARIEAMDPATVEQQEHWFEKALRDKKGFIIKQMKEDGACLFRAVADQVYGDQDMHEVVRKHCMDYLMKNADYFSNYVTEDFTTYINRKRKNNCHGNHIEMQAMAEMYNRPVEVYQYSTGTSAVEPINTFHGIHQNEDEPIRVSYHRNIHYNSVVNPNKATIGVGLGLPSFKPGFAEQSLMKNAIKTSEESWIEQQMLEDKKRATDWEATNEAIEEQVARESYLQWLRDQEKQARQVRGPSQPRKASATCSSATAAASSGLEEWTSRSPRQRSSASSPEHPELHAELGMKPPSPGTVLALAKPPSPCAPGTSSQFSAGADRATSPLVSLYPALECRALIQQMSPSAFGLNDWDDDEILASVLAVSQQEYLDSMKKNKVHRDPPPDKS
Summary of the method: as §1

Measured: log2 ratio of Biotin-Ahx-Ub-VS probe labelling

Cc1cccn2cc(CCNC(=O)CCl)nc12.Cl
inactive: [1] 0.103 | [2] -0.114 | [3] -0.597 | [4] -0.323 | [5] 0.00132 | [6] 0.112 | [7] -0.0371 | [8] 0.123 | [9] 0.0126
